The source made the active and inactive calls. The calls were made as follows: active = hit-call score of the fitted dose curve at least 0.9, where 1 is the maximum; inactive = score below 0.9.
Assays:
[1] = ATG_GRE_CIS: Attagene CIS-FACTORIAL HepG2 Assay for human Glucocorticoid Response Elements (GRE) (AID 2282947); settings: HepG2 GRE cis-reporter, Attagene multiplex mRNA; AC50: actives raise or lower the signal unless noted; outcome: actives raise or lower the signal unless noted
In short: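 Assay uses human hepatoma HepG2 cells transfected with cis-promoter reporter units, exposed 24 h. mRNA from reporters detected by RT-PCR plus capillary electrophoresis; DMSO serves as negative control and baseline.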

[2] = ATG_ISRE_CIS: Attagene CIS-FACTORIAL HepG2 Assay for human Interferon Regulatory Factor 1 (IRF1) binding to an Interferon-Stimulated Response Element (ISRE) (AID 2282948); settings: HepG2 ISRE cis-reporter (Attagene), mRNA transcription readout; actives raise or lower the signal
In short: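 HepG2 cells transiently transfected with multiplexed cis-promoter reporter units; after 24 h compound exposure, reporter mRNA quantified by RT-PCR, FAM labelling, HpaI digestion and capillary electrophoresis. Bidirectional fit versus DMSO baseline.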

[3] = ATG_M_32_CIS: Attagene CIS-FACTORIAL HepG2 Assay for M32 Transcription Factor (Internal Marker) (AID 2282949); settings: HepG2 Attagene cis-factorial M32 reporter, mRNA; actives raise or lower the signal;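 also: background control marker of the multiplexed CIS panel rather than a real target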
In short: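 Internal background marker read-out: RT-PCR/capillary electrophoresis fluorescence of reporter transcripts from transiently transfected HepG2 cells after 24 h chemical exposure. Activity fitted bidirectionally relative to DMSO negative control.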

[4] = ATG_M_06_CIS: Attagene CIS-FACTORIAL HepG2 Assay for M06 Transcription Factor (Internal Marker) (AID 2282950); settings: HepG2 Attagene CIS-FACTORIAL M06 internal marker reporter; actives raise or lower the signal
In short: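 HepG2 liver cells, 24 h exposure. Reporter transcripts from transfected cis-element constructs quantified by RT-PCR/capillary electrophoresis fluorescence. Bidirectional curve fit against DMSO.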

[5] = target: Hypoxia-inducible factor 1-alpha (Homo sapiens) (UniProt Q16665); assay: ATG_HIF1a_CIS: Attagene CIS-FACTORIAL HepG2 Assay for human Hypoxia Inducible Factor 1 (HIF1A) (AID 2282951); settings: HepG2 Attagene cis-factorial HIF1a reporter transcription; actives raise or lower the signal
Sequence of Hypoxia-inducible factor 1-alpha (Homo sapiens) (Q16665 whole entry, looked up): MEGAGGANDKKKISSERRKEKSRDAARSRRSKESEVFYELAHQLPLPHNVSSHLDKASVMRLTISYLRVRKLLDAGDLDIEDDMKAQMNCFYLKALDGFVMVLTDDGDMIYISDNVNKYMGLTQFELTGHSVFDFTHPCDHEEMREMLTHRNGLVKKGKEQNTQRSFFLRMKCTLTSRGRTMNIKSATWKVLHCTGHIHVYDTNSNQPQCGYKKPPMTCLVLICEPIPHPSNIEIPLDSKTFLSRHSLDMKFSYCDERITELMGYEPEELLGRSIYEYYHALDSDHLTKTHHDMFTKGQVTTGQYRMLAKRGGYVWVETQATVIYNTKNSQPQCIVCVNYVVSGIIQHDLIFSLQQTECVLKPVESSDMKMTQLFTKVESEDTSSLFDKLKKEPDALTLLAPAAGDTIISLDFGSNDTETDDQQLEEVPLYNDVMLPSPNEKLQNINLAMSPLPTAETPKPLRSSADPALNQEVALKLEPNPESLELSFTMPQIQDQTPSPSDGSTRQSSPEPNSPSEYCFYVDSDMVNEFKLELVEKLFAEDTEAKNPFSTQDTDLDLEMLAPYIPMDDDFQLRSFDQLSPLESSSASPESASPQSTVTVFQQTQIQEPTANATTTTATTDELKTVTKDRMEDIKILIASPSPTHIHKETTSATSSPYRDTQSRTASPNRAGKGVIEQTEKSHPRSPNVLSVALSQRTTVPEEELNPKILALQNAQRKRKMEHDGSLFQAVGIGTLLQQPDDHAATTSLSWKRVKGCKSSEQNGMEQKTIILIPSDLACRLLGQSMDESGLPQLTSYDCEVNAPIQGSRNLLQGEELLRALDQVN
In short: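 Endogenous-TF cis reporter readout, human HepG2 cells, 24 h incubation; mRNA detected via RT-PCR and capillary electrophoresis fluorescence; DMSO-normalised bidirectional fitting.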

[6] = target: Hepatocyte nuclear factor 6 (Homo sapiens) (UniProt Q9UBC0); assay: ATG_HNF6_CIS: Attagene CIS-FACTORIAL HepG2 Assay for human Hepatocyte Nuclear Factor 6 (HNF6) (AID 2282952); settings: HepG2 Attagene cis-factorial HNF6 reporter transcription; actives raise or lower the signal
Sequence of Hepatocyte nuclear factor 6 (Homo sapiens) (Q9UBC0 whole entry, looked up, the tested form may be a part): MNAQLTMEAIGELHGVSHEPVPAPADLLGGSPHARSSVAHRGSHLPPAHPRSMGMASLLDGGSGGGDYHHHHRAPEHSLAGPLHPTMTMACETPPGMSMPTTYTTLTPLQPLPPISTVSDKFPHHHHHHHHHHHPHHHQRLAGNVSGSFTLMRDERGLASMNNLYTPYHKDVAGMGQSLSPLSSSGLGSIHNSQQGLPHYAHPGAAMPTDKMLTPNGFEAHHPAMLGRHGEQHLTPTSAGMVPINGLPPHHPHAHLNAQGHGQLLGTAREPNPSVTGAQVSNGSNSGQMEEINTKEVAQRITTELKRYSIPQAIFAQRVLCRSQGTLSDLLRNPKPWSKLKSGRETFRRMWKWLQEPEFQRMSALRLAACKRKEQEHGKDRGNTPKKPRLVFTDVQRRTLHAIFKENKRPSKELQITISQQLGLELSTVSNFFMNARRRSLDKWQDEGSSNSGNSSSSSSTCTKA
In short: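 HepG2 cells transiently transfected with cis-element-driven multiplexed reporter units measuring endogenous transcription factor activity. After 24 h exposure, reporter mRNA quantified by RT-PCR, FAM-labelled fragments and capillary electrophoresis; bidirectional fitting versus DMSO.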

[7] = target: Heat shock factor protein 1 (Homo sapiens) (UniProt Q00613); assay: ATG_HSE_CIS: Attagene CIS-FACTORIAL HepG2 Assay for human Heat Shock Transcription Factor 1 (HSE) (AID 2282953); settings: HepG2 HSE cis-reporter, Attagene RNA transcription; actives raise or lower the signal
Sequence of Heat shock factor protein 1 (Homo sapiens) (Q00613 whole entry, looked up, the tested form may be a part): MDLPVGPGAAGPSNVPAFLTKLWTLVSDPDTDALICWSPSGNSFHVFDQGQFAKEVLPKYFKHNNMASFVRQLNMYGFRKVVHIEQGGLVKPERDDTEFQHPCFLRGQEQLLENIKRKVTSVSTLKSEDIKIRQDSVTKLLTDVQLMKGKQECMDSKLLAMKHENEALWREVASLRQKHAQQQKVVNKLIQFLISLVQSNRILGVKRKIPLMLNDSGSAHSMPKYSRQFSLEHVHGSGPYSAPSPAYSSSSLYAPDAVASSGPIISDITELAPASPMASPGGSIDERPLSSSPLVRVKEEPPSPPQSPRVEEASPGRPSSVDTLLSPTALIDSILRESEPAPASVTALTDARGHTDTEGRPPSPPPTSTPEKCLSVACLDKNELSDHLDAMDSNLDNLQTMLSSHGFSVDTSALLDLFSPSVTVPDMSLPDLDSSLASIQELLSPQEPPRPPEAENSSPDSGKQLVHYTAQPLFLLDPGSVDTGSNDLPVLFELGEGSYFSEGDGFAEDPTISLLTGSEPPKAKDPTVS
In short: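 Endogenous transcription factor activity captured via cis-promoter reporter units transfected into HepG2; treatment lasted 24 h. Fluorescence intensity of reporter fragments analysed with bidirectional curve fitting, DMSO baseline.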

[8] = ATG_MRE_CIS: Attagene CIS-FACTORIAL HepG2 Assay for human Metal Responsive Element (MRE) (AID 2282954); settings: HepG2 MRE cis-reporter transcription, Attagene multiplex; actives raise or lower the signal
In short: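 After a 24 h chemical exposure, transiently transfected HepG2 cells yield RNA whose reporter sequences are amplified, FAM-labelled and sized by capillary electrophoresis. Curves are fitted bidirectionally relative to DMSO.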

[9] = ATG_PBREM_CIS: Attagene CIS-FACTORIAL HepG2 Assay for human Phenobarbital-responsive Enhancer Module (PBREM) (AID 2282955); settings: HepG2 PBREM cis-reporter, Attagene multiplexed transcription; actives raise or lower the signal
In short: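 Readout: reporter mRNA, fluorescent RT-PCR fragments separated by capillary electrophoresis. System: HepG2 transiently transfected with cis-regulated reporter units. Exposure: 24 h. Analysis: bidirectional, DMSO baseline.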

[10] = target: Paired box protein Pax-6 (Homo sapiens) (UniProt P26367); assay: ATG_Pax6_CIS: Attagene CIS-FACTORIAL HepG2 Assay for human Paired Box 6 (PAX6) (AID 2282956); settings: HepG2 CIS-FACTORIAL PAX6 reporter transcription, RNA readout; actives raise or lower the signal
Sequence of Paired box protein Pax-6 (Homo sapiens) (P26367 whole entry, looked up): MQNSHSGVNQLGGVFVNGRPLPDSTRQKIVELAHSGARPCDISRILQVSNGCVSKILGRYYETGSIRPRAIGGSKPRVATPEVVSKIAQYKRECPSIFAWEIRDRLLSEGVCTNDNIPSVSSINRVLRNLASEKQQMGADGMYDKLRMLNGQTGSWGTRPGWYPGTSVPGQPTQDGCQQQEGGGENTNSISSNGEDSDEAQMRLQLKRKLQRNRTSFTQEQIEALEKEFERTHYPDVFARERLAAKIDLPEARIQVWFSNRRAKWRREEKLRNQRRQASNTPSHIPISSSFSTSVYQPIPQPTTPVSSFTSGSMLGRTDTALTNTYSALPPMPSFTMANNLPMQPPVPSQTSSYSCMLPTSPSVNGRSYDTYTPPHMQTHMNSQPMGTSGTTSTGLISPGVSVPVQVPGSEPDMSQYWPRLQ
In short: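 HepG2 cells transiently transfected with multiplexed cis-promoter reporter units (endogenous TF activity) were dosed for 24 h. Reporter mRNA was quantified by RT-PCR, 6-FAM labeling, HpaI digestion and capillary electrophoresis; bidirectional fitting versus DMSO baseline.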

SMILES | outcome [1] | outcome [2] | outcome [3] | outcome [4] | outcome [5] | outcome [6] | outcome [7] | outcome [8] | outcome [9] | outcome [10] | AC50 [7] | AC50 [5] | AC50 [6] | AC50 [8] | AC50 [9] | AC50 [10] | AC50 [1] | AC50 [2]
CNNCc1ccc(C(=O)NC(C)C)cc1 | inactive | inactive | inactive | inactive | inactive | inactive | inactive | inactive | inactive | inactive |  |  |  |  |  |  |  | 
FC(F)(F)C1(F)C(F)(F)C(F)(F)C(F)(F)C1(F)F | inactive | inactive | inactive | inactive | inactive | inactive | inactive | inactive | inactive | inactive |  |  |  |  |  |  |  | 
CN(CCO)S(=O)(=O)C(F)(F)C(F)(F)C(F)(F)C(F)(F)C(F)(F)C(F)(F)C(F)(F)C(F)(F)F | inactive | inactive | inactive | inactive | inactive | inactive | inactive | inactive | inactive | inactive |  |  |  |  |  |  |  | 
Cc1ccccc1OCC(=O)O | inactive | inactive | inactive | inactive | inactive | inactive | inactive | inactive | inactive | inactive |  |  |  |  |  |  |  | 
O=C(NCc1ncc(C(F)(F)F)cc1Cl)c1c(Cl)cccc1Cl | inactive | inactive | inactive | inactive | inactive | inactive | inactive | inactive | inactive | inactive |  |  |  |  |  |  |  | 
CCCCCc1ccc(O)cc1 | inactive | inactive | inactive | inactive | inactive | inactive |  | inactive | inactive | inactive | 33.4 µM (active) |  |  |  |  |  |  | 
CC(C)(O)C(=O)c1ccccc1 | inactive | inactive | inactive | inactive | inactive | inactive | inactive | inactive | inactive | inactive |  |  |  |  |  |  |  | 
NNc1nc(-c2ccc([N+](=O)[O-])cc2)cs1 | inactive | inactive | inactive | inactive | inactive | inactive |  | inactive | inactive | inactive | 51.3 µM (active) |  |  |  |  |  |  | 
CC1CCC(C(=O)O)CC1 (centres undefined) | inactive | inactive | inactive | inactive | inactive | inactive | inactive | inactive | inactive | inactive |  |  |  |  |  |  |  | 
NS(=O)(=O)O | inactive | inactive | inactive | inactive | inactive | inactive | inactive | inactive | inactive | inactive |  |  |  |  |  |  |  | 
Clc1ccc(Nc2nnc(Cc3ccncc3)c3ccccc23)cc1 | inactive | inactive | inactive | inactive |  |  |  |  |  |  | 75.2 µM (active) | 15.8 µM (active) | 17.9 µM (active) | 27.6 µM (active) | 8.51 µM (active) | 27 µM (active) |  | 
CCCCCCCCCCCCCC[n+]1ccccc1 | inactive | inactive | inactive | inactive | inactive | inactive | inactive | inactive | inactive |  |  |  |  |  |  | 11.1 µM (active) |  | 
NNC(=O)CCCCC(=O)NN | inactive | inactive | inactive | inactive | inactive | inactive | inactive | inactive | inactive | inactive |  |  |  |  |  |  |  | 
COc1cc(OC)nc(NC(=O)NS(=O)(=O)Nc2ccccc2C(=O)N(C)C)n1 | inactive | inactive | inactive | inactive | inactive | inactive | inactive | inactive | inactive | inactive |  |  |  |  |  |  |  | 
Nc1ccn([C@@H]2O[C@H](CO)[C@@H](O)C2O)c(=O)n1 (some centres undefined) | inactive | inactive | inactive | inactive | inactive | inactive | inactive | inactive | inactive | inactive |  |  |  |  |  |  |  | 
CCCCCCCCCCCC(=O)NCCCN(C)C |  |  | inactive | inactive |  | inactive |  |  | inactive |  | 17.5 µM (active) | 18.1 µM (active) |  | 19.8 µM (active) |  | 19.6 µM (active) | 14.9 µM (active) | 16.9 µM (active)

SMILES | outcome [1] | outcome [2] | outcome [3] | outcome [4] | outcome [5] | outcome [6] | outcome [7] | outcome [8] | outcome [9] | outcome [10] | AC50 [7] | AC50 [5] | AC50 [6] | AC50 [8] | AC50 [9] | AC50 [10] | AC50 [1] | AC50 [2]
CCCCCCCCC1CCC(=O)O1 (centres undefined) | inactive | inactive | inactive | inactive | inactive | inactive | inactive | inactive | inactive | inactive |  |  |  |  |  |  |  | 
CCCCCCOC(=O)c1ccc(O)cc1 | inactive | inactive | inactive | inactive | inactive |  |  |  |  |  | 60.8 µM (active) |  | 52.7 µM (active) | 59.6 µM (active) | 29.8 µM (active) | 53.7 µM (active) |  | 
CCCCCCc1ccc(N)cc1 | inactive |  | inactive | inactive | inactive | inactive | inactive | inactive | inactive | inactive |  |  |  |  |  |  |  | 26.9 µM (active)
CCN(CC)CC | inactive | inactive | inactive | inactive | inactive | inactive | inactive | inactive | inactive | inactive |  |  |  |  |  |  |  | 
CCc1ccccc1O | inactive | inactive | inactive | inactive | inactive | inactive | inactive | inactive | inactive | inactive |  |  |  |  |  |  |  | 
COCC1CCC(CO)CC1 (centres undefined) | inactive | inactive | inactive | inactive | inactive | inactive | inactive | inactive | inactive | inactive |  |  |  |  |  |  |  | 
C=CC(=O)OCCN(CC)CC | inactive |  | inactive | inactive | inactive | inactive |  |  | inactive |  | 152 µM (active) |  |  | 62.9 µM (active) |  | 58.9 µM (active) |  | 44.3 µM (active)
O=C(O)CCC(F)(F)C(F)(F)C(F)(F)C(F)(F)C(F)(F)F | inactive | inactive | inactive | inactive | inactive | inactive | inactive | inactive | inactive | inactive |  |  |  |  |  |  |  | 
CCc1cccc(CC)c1NC(=O)C(=O)O | inactive | inactive | inactive | inactive | inactive | inactive | inactive | inactive | inactive | inactive |  |  |  |  |  |  |  | 
O=C1c2ccccc2C(=O)c2c(O)c(O)cc(O)c21 | inactive | inactive | inactive | inactive | inactive | inactive | inactive | inactive | inactive | inactive |  |  |  |  |  |  |  | 
COc1cccc(O)c1 | inactive | inactive | inactive | inactive | inactive | inactive | inactive | inactive | inactive | inactive |  |  |  |  |  |  |  | 
COC(O)c1ccccc1 (centres undefined) | inactive | inactive | inactive | inactive | inactive | inactive | inactive | inactive | inactive | inactive |  |  |  |  |  |  |  | 
C=CC(F)(F)C(F)(F)C(F)(F)C(F)(F)F | inactive | inactive | inactive | inactive | inactive | inactive | inactive | inactive | inactive | inactive |  |  |  |  |  |  |  | 
FCOC(C(F)(F)F)C(F)(F)F | inactive | inactive | inactive | inactive | inactive | inactive | inactive | inactive | inactive | inactive |  |  |  |  |  |  |  | 
CCC(=O)O | inactive | inactive | inactive | inactive | inactive | inactive | inactive | inactive |  | inactive |  |  |  |  |  |  |  | 
C/C=C/C(=O)C1=C(C)CCCC1(C)C | inactive |  | inactive | inactive | inactive |  |  |  | inactive |  | 63.7 µM (active) |  | 65.5 µM (active) | 36.5 µM (active) |  | 39.7 µM (active) |  | 69.9 µM (active)

— PubChem BioAssay (EPA / NIEHS)
